Test results published in PubChem BioAssay (NCI).
Compounds without any hit were thinned out: in the full panel of roughly 83,000, 20% have a hit.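 Step 1: grow cells in 96-well plates. Step 2: add test compound at a single concentration. Step 3: incubate 48 h. Step 4: record percent growth.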 Unmarked numbers belong to inactive results. The source made the active and inactive calls.

Tested on: MOLT-4 leukemia
Test: NCI-60 one-dose screen, 48 h (100 = growth as untreated, 0 = no growth, -100 = all killed)
Settings: 10 µM unless noted
Protocol: Growth inhibition of the MOLT-4 human tumor cell line is measured as a screen for anti-cancer activity. Cells are grown in 96 well plates and exposed to the test compound for 48 hours. Compounds are tested at a single concentration, which is 10^-5 M for most compounds. The reported endpoint is percent growth (GI% or GIPRCNT), where numbers from 0 - 100% represent growth inhibition, and numbers from -100% - 0 represent cell death. For example, a value of 40 represents 60% growth inhibition. A value of 0 means no net growth occurred over the course of the experiment. A value of -40 indicates 40% of cells at the beginning of the experiment died by the end of the experiment. A value of -100 means all cells are dead at the end of the experiment.
NCI-60 Human Tumor Cell Lines Screen was performed using the standard one-dose NCI protocol, which is described in more detail at https://dtp.cancer.gov/discovery_development/nci-60/default.htm.
Compounds with GIPRCNT values below 10 were considered active. Activity score was based on GIPRCNT using the following formula: […]
Score is 0 for GIPRCNT values of 100 or above, 50 for GIPRCNT values of 0, and 100 for GIPRCNT values of -100.

Going from `Cc1cccc(C(=O)O)n1` to `COCCCNCC(=O)Nc1c(C)cccc1C`, the growth rises from 94.2% to 103%.

Going from `CC(C)(C)NC(=O)C(OC(=O)C1CCc2cc(F)ccc2O1)c1ccccc1Cl` (stereo not given) to `C/C=C(\C)C(C(=O)NC1CCCCC1)N(C(=O)C1CCc2cc(F)ccc2O1)c1ccc([N+](=O)[O-])cc1` (stereo not given), the growth falls from 94.6% to 76.4%.

First: COc1ccc(C(=O)C(CN(C)C)c2ccccc2)cc1 (stereo not given)
Second: O=C(O)c1ccccc1N=Cc1ccccc1
The growth of the first is lower: 21.7% for the first, 94.6% for the second.

Going from `Brc1cccc(-n2ncc3c(Nc4ccc(-c5nnc(-c6ccccc6)o5)cc4)ncnc32)c1` to `CC(=O)c1cccc(Nc2ncnc3ccc(NC(=O)c4ccco4)cc23)c1`, the growth falls from 108% to 77.5%.

Going from `CC1C2CCC(C2)C1COCCOCCO` (stereo not given) to `Fc1[nH]nc2ccc([C@@H]3Nc4ccc5[nH]ncc5c4[C@H]4C5CCC(C5)[C@@H]34)cc12` (stereo not given in full), the growth falls from 97.6% to 21.2%.

Compared with `NS(=O)(=O)c1ccc(N2N=C(c3ccc(Br)cc3)CC2c2cn(-c3ccccc3)nc2-c2ccc(Cl)cc2)cc1` (stereo not given), `O=C1/C(=C\c2cccn2C(=O)c2ccccc2)c2ccccc2N1c1c(Cl)cccc1Cl` is lower in growth: 74.8% for the first, 27.9% for the second.

Going from `Oc1ccc(Cl)cc1-c1cc(-c2ccccc2Cl)[nH]n1` to `O=C1Nc2ccccc2/C1=C/c1c[nH]c2ccccc12`, the growth rises from 28.5% to 65.6%.

First: COc1ccc(/C=c2\c(=O)n(-c3ccccc3)c3nn4c(n23)=NNC42CCCCC2)cc1
Second: COc1ccc(-c2nsc3c2NC(=O)CC3c2cccc(F)c2)cc1 (stereo not given)
The growth of the first is higher: 98.8% for the first, 41.6% for the second.

Compared with `COc1cc2nccc(Oc3ccc(NC(=O)C4(C(=O)Nc5ccc(F)cc5)CC4)cc3)c2cc1Oc1ccc(N)cn1`, `O=C(Nc1ccc(OS(=O)(=O)c2ccc(F)cc2)cc1)C12CC3CC(CC(C3)C1)C2` is higher in growth: 29.5% for the first, 33.3% for the second.

Going from `Clc1ccc(-c2nc(Br)cn3ccnc23)cc1` to `CN(C)c1ccc(/C=N/Nc2nnc3n2N=C(c2ccc(Cl)cc2)CS3)cc1`, the growth falls from 78.9% to 66.6%.

Compared with `CCCCCCCCCC1=NC(C)(C)CN1C(C)(C)CO`, `CC(C)=CCC[C@H](C)c1ccc(C)c2c1OCN(CCO)C2` is higher in growth: 15.9% for the first, 101% for the second.

Compared with `O=c1cc(-c2ccc3c(c2)OCCO3)oc2cc(Cl)ccc12`, `Cc1cc(Cl)c2ccc(N(C)C)cc2n1` is lower in growth: 101% for the first, 84.7% for the second.

First: COS(=O)(=O)CCN(CCOS(C)(=O)=O)S(C)(=O)=O
Second: COc1cc(C)c2c(=O)c3c(oc2c1)C(=O)c1c(O)c(OC)cc(O)c1C3=O
The growth of the first is higher: 90.5% for the first, 16.3% for the second.

Going from `CCCc1n(Cc2ccc3ccccc3n2)cc[n+]1Cc1ccc2ccccc2n1` to `COc1ccc(-c2nc(-c3cc(OC)cc(OC)c3)[nH]c2-c2ccc(OC)cc2)cc1`, the growth falls from 23.2% to 14.2%.

First: C#CC[C@@H]1C[C@]2(C)[C@H]3CC[C@@H]4[C@H]5C(C(=C)C)CC[C@]5(C(=O)NCCN(CCN)CCN)CC[C@@]4(C)[C@]3(C)CC[C@H]2C(C)(C)[C@H]1OC(C)=O (stereo not given in full)
Second: CC(=O)O[C@H]1[C@H](CC#CC#CC[C@@H]2C[C@]3(C)[C@H]4CC=C5[C@H]6[C@@H](C)[C@H](C)CC[C@]6(C(=O)NCCCCCCCCN)CC[C@@]5(C)[C@]4(C)CC[C@H]3C(C)(C)[C@H]2OC(C)=O)C[C@]2(C)[C@H]3CC=C4[C@H]5[C@@H](C)[C@H](C)CC[C@]5(C(=O)NCCCCCCCCN)CC[C@@]4(C)[C@]3(C)CC[C@H]2C1(C)C
The growth of the first is lower: 31.1% for the first, 103% for the second.

Compared with `C=C(C)[C@@H]1CC[C@]2(C)[C@H](CC=C3[C@@H]4C[C@](C)(C(=O)N5CCN(C)CC5)CC[C@]4(C)CC[C@]32C)[C@@]1(C)CCC#N`, `CC(=O)[C@H]1CC[C@H]2[C@@H]3CC[C@H]4CC=CC[C@]4(C)[C@H]3CC[C@]12C` is higher in growth: 32.1% for the first, 83.9% for the second.

`Nc1nc2ccc([C@@H]3Nc4ccc5[nH]ncc5c4[C@H]4[C@H]5CCC(C5)[C@H]43)cc2s1` was tested, and the growth was 7.02% (active).
With `COc1ccc(C(=O)c2cc(C)c(OC)c(C)c2)cc1OC(=O)CCl` the growth was 5.7% (active).
For `CCCCCCCCCCCCCCCCCC1=NC(C)(C)CN1C(C)(C)CO`, the growth was -55.2% (active).
In the case of `CN1CCN(Cc2ccc(NC(=O)c3cnc(F)c(C#Cc4cnc(N)c5ncccc45)c3)cc2C(F)(F)F)CC1`, the growth is reported as 8.73% (active).
In the case of `O=C(OCc1ccc2c(Cl)cc(Cl)c(O)c2n1)c1cc2ccccc2[nH]1`, the growth is reported as -8.99% (active).
`Cn1nc(C(F)(F)F)cc1-c1cc(Cl)c(OCc2ccc(Cl)cc2)c(-c2ccc(Cl)c(C(F)(F)F)c2)c1O` was tested, and the growth was -14.2% (active).
`CCCNC(=S)N/N=C(\C)c1ccccn1` was tested, and the growth was 6.93% (active).
With `COc1cccc(CC(C)=C(c2ccc(OCCCN(C)C)cc2)c2ccc(OCCCN(C)C)cc2)c1` the growth was -61.4% (active).
